# Biological target: T1, RELB subunit;p52 subunit (Homo sapiens;Homo sapiens, UniProt Q01201;Q00653 120-401;4-332)
# T1 sequence 1: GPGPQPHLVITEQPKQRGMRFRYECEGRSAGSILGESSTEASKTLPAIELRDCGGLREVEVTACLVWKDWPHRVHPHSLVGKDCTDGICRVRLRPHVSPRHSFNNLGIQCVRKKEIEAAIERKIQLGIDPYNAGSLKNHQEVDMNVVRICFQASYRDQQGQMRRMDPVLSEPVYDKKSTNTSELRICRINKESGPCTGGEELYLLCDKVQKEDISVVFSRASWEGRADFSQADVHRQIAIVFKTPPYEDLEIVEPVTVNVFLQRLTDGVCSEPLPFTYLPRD
# T1 sequence 2: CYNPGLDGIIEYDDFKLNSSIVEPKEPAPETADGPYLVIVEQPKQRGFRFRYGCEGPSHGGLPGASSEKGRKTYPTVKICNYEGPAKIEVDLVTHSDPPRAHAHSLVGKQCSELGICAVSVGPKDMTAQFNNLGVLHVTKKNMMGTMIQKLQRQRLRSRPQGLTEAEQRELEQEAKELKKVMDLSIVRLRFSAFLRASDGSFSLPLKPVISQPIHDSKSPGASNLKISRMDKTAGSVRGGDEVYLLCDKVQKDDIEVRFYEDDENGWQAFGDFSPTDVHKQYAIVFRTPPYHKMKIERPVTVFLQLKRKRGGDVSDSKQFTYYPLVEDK
# Experiment: protein binding microarray; high values mean tight binding
# Settings: dsDNA, one strand shown
row,Sequence,binding signal
1,AGAGGTTCCCC,1.64 z-score
2,GGAGTTCCCCT,2.29 z-score
3,CGGTGCCTCCT,-0.769 z-score
4,GAGTAAGCCCC,0.116 z-score
5,AGGATTTCCCT,1.91 z-score
6,AGGTTTATCCT,-0.798 z-score
7,CGGTTTACCCC,1.16 z-score
8,GGGGGGCCCCT,1.45 z-score
9,CGGGTAGTCCC,1.17 z-score
10,GAGAATTCCCT,1.74 z-score
11,AAGTGCCTCCC,-0.731 z-score
12,CAAGAGTCCCC,1.28 z-score
13,CGGTAACTCCC,1.02 z-score
14,CAATTCCTCCT,-0.932 z-score
15,GAAATGCTCCC,-0.819 z-score
16,GAGATACCCCT,1.63 z-score
17,GGGGAATTCCC,3.85 z-score
18,CAAGTTCCCCT,2.14 z-score
19,GAGTTCTTCCT,-0.72 z-score
20,CAGAATCTCCC,0.396 z-score

row,Sequence,binding signal
1,GGAATCGTCCC,0.267 z-score
2,AAGTATTCCCT,0.852 z-score
3,AGATATCTCCT,-1.06 z-score
4,CGAAAAATCCT,-0.584 z-score
5,AGAAGCATCCC,-0.776 z-score
6,AGGATCACCCT,-0.242 z-score
7,CAGGAAACCCC,1.39 z-score
8,AAAAGCCTCCT,-0.999 z-score
9,CAAATGCCCCT,1.47 z-score
10,GGGTAACCCCT,1.45 z-score
11,AGAGATTTCCT,-0.49 z-score
12,GAGGGCTCCCC,-0.218 z-score
13,AGATTCTTCCT,-0.93 z-score
14,GAATTAGTCCT,-0.767 z-score
15,GAAGTGTCCCT,1.37 z-score
16,CAGTGAACCCC,-0.205 z-score
17,CGGGAACCCCC,2.34 z-score
18,GGAGTCCTCCC,-0.535 z-score
19,GAGAAACCCCC,2.04 z-score

# Biological target: C-Rel subunit;p50 subunit (Homo sapiens;Homo sapiens, UniProt Q04864;P19838 1-285;7-356)
# Experiment: as above
# Settings: dsDNA, one strand shown
row,Sequence,binding signal
1,AGAGGTTCCCC,1.37 z-score
2,GGAGTTCCCCT,2.61 z-score
3,CGGTGCCTCCT,-1.19 z-score
4,GAGTAAGCCCC,0.263 z-score
5,AGGATTTCCCT,1.36 z-score
6,AGGTTTATCCT,-1.17 z-score
7,CGGTTTACCCC,1.04 z-score
8,GGGGGGCCCCT,1.22 z-score
9,CGGGTAGTCCC,1.09 z-score
10,GAGAATTCCCT,1.43 z-score
11,AAGTGCCTCCC,-1.1 z-score
12,CAAGAGTCCCC,0.916 z-score
13,CGGTAACTCCC,0.555 z-score
14,CAATTCCTCCT,-0.776 z-score
15,GAAATGCTCCC,-0.726 z-score
16,GAGATACCCCT,0.434 z-score
17,GGGGAATTCCC,3.14 z-score
18,CAAGTTCCCCT,1.56 z-score
19,GAGTTCTTCCT,-0.764 z-score
20,CAGAATCTCCC,0.223 z-score

row,Sequence,binding signal
1,GGAATCGTCCC,0.649 z-score
2,AAGTATTCCCT,0.812 z-score
3,AGATATCTCCT,-1.37 z-score
4,CGAAAAATCCT,-0.32 z-score
5,AGAAGCATCCC,-1.06 z-score
6,AGGATCACCCT,-0.558 z-score
7,CAGGAAACCCC,1.04 z-score
8,AAAAGCCTCCT,-1.5 z-score
9,CAAATGCCCCT,0.882 z-score
10,GGGTAACCCCT,0.858 z-score
11,AGAGATTTCCT,-0.209 z-score
12,GAGGGCTCCCC,0.253 z-score
13,AGATTCTTCCT,-0.642 z-score
14,GAATTAGTCCT,-0.711 z-score
15,GAAGTGTCCCT,0.382 z-score
16,CAGTGAACCCC,-0.189 z-score
17,CGGGAACCCCC,2.01 z-score
18,GGAGTCCTCCC,-0.207 z-score
19,GAGAAACCCCC,1.45 z-score

# Biological target: T2, C-Rel subunit;p52 subunit (Homo sapiens;Homo sapiens, UniProt Q04864;Q00653 1-285;4-332)
# T2 sequence 1: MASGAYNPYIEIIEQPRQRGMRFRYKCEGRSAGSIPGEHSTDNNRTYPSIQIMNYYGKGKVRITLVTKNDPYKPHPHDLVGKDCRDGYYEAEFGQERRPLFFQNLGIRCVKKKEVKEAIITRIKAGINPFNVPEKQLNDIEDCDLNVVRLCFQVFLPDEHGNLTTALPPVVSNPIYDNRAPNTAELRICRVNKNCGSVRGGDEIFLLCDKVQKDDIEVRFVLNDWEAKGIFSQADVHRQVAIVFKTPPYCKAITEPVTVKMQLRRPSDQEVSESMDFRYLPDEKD
# T2 sequence 2: T1 sequence 2
# Experiment: as above
# Settings: dsDNA, one strand shown
row,Sequence,binding signal
1,AGAGGTTCCCC,1.14 z-score
2,GGAGTTCCCCT,3.5 z-score
3,CGGTGCCTCCT,-0.785 z-score
4,GAGTAAGCCCC,0.236 z-score
5,AGGATTTCCCT,1.67 z-score
6,AGGTTTATCCT,-0.61 z-score
7,CGGTTTACCCC,1.04 z-score
8,GGGGGGCCCCT,1.71 z-score
9,CGGGTAGTCCC,1.5 z-score
10,GAGAATTCCCT,1.33 z-score
11,AAGTGCCTCCC,-0.788 z-score
12,CAAGAGTCCCC,0.77 z-score
13,CGGTAACTCCC,0.833 z-score
14,CAATTCCTCCT,-0.597 z-score
15,GAAATGCTCCC,-0.598 z-score
16,GAGATACCCCT,0.859 z-score
17,GGGGAATTCCC,4.19 z-score
18,CAAGTTCCCCT,1.84 z-score
19,GAGTTCTTCCT,-0.548 z-score
20,CAGAATCTCCC,0.378 z-score

row,Sequence,binding signal
1,GGAATCGTCCC,0.392 z-score
2,AAGTATTCCCT,0.523 z-score
3,AGATATCTCCT,-0.83 z-score
4,CGAAAAATCCT,-0.29 z-score
5,AGAAGCATCCC,-0.81 z-score
6,AGGATCACCCT,-0.421 z-score
7,CAGGAAACCCC,1.76 z-score
8,AAAAGCCTCCT,-1.03 z-score
9,CAAATGCCCCT,1.38 z-score
10,GGGTAACCCCT,1.95 z-score
11,AGAGATTTCCT,-0.443 z-score
12,GAGGGCTCCCC,0.154 z-score
13,AGATTCTTCCT,-0.588 z-score
14,GAATTAGTCCT,-0.848 z-score
15,GAAGTGTCCCT,0.65 z-score
16,CAGTGAACCCC,-0.119 z-score
17,CGGGAACCCCC,2.86 z-score
18,GGAGTCCTCCC,-0.576 z-score
19,GAGAAACCCCC,2.14 z-score
